We go through 40 compounds from PubChem BioAssay (NCATS).

Molecules are shown by their SMILES. Records with an inconclusive call do not appear. Entries that show only a call come without a potency. Activity calls are given as the source filed them. The call rests on the fitted dose curve; in most records, active means well fitted inhibition curve with a large enough effect; inconclusive means small, poorly fitted or top-dose-only effect; inactive means flat fitted curve, though single readings scatter.
Potency means the concentration at half of the fitted maximal effect.

The target of the test is Dual specificity protein kinase CLK4 (Homo sapiens) (UniProt Q9HAZ1). Nature of the test: qHTS Assay for Inhibitors of CDC-like Kinase 4 (Kinase-Glo Assay) (AID 1770). Further: nearly all actives have a fitted effect of over 65% in size. Conditions: recombinant Clk4, Kinase-Glo ATP depletion luminescence; series mostly up to 66.7 µM. The procedure: NIH Molecular Libraries Probe Production Centers Network [MLPCN] NIH Chemical Genomics Center [NCGC] MLPCN Grant: 1R03MH084827-01 Assay Submitter (PI): Tom Misteli NCGC Assay Overview: Clk4 (Invitrogen, cat# PV3839) was assayed using ATP and the RS repeat peptide (AnaSpec cat # 61722) as substrates. Following the Clk4 reaction, the remaining ATP levels were detected using Promega Kinase-Glo technology wherein the remaining ATP from the kinase reaction is detected using Ultra-Glo luciferase and D-luciferin which generates a bioluminescence signal from the ATP. The positive control for the assay was TG003 (Sigma-Aldrich, cat# 300801-52-9) which has been described as an inhibitor of Clk 4[1].
Dual specificity protein kinase CLK4 (Homo sapiens), sequence (Q9HAZ1 whole entry, looked up): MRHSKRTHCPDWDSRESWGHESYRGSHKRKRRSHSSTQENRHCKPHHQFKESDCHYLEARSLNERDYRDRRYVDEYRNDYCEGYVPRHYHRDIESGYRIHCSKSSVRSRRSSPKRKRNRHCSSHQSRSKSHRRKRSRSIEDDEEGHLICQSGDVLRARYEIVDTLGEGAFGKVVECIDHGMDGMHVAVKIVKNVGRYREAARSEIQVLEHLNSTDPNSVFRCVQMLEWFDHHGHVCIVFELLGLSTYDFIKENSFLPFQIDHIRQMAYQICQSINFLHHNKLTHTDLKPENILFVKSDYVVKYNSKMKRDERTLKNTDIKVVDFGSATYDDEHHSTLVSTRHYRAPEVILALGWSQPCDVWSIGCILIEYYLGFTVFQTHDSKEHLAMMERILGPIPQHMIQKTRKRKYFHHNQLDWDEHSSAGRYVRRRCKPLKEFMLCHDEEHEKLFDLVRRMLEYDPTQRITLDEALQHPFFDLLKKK
NCGC Assay Protocol Summary: Two uL/well of substrate-buffer solution (100 uM RS peptide, 1 uM ATP, 25 mM Tris pH7.5, 10 mM MgCl2, 0.5 mM EGTA, 2.5 mM DTT, 0.01% Triton X-100 final concentration) was dispensed into 1536-well, assay plates (Greiner, solid white medium-binding plates) with Aurora Discovery BioRAPTR Flying Reagent Dispenser (FRD; Beckton-Dickenson). Using a Kalypsys pin tool equipped with a 1536-pin tool, 23 nL of compound solution was transferred to the assay plate. One uL/ well Clk4-buffer solution (25 nM Clk4, 25 mM Tris pH 7.5, 10 mM MgCl2, 0.5 mM EGTA, 2.5 mM DTT, 0.01% Triton X-100, final concentrations) was then added using the FRD yielding a total kinase reaction volume of 3 uL/ well. After 4.5 hours of room temperature incubation, 3 uL Kinase-Glo reagent was added for a final assay volume of 6 uL/ well. Luminescence was detected with the ViewLux plate reader (Perkin Elmer, Waltham, MA) after 5 min incubation using a 5 second exposure time and 2x binning.
Turning to `c1cncc(-c2nc(-n3ccnc3)c3ccccc3n2)c1`, the Potency was 11.2 µM (active).

For the compound `Cc1cnc(CNc2ncncc2-c2ccc3c(c2)OCO3)cn1`, the Potency was 14.1 µM (active).

As to `CN(C)c1ncc2nc(-c3cccs3)c(=O)n(-c3ccccc3)c2n1`, the Potency result is “inactive”.

As for `CN1CCN(c2ncc3nc(CCc4ccccc4)c(=O)n(C)c3n2)CC1`, the Potency result was “inactive”.

Consider `O=c1c(CCc2ccccc2)nc2cncnc2n1Cc1ccccc1Cl`, for which the Potency result was “inactive”.

In the case of `CCNc1ncc2nc(-c3cc(F)cc(F)c3)c(=O)n(C3CC3)c2n1`, the Potency entry is “inactive”.

In the case of `COc1ccc2[nH]cc(CCNc3ccnc(-c4ccccc4Cl)n3)c2c1`, the Potency was 22.4 µM (active).

Consider `CN(C)c1ncc2nc(-c3ccccc3)c(=O)n(Cc3cccs3)c2n1`, for which the Potency entry is “inactive”.

For `COc1cccc(Cn2c(=O)c(-c3ccc(Cl)cc3)nc3cnc(N4CCN(C)CC4)nc32)c1`, the Potency entry is “inactive”.

With `FC(F)(F)c1ccccc1-c1nc(-n2ccnc2)c2ccccc2n1`, the Potency was 15.8 µM (active).

Consider `CN1CCN(c2ncc3nc(-c4ccc(Cl)cc4)c(=O)n(C)c3n2)CC1`, for which the Potency result is “inactive”.

With `O=c1cnc2cnc(N3CCNCC3)nc2n1C1CC1`, the Potency entry was “inactive”.

In the case of `FC(F)(F)c1ccccc1-c1nc(NC2CC2)c2ccccc2n1`, the Potency was 14.1 µM (active).

In the case of `CNc1nc(-c2ccccc2C)nc2ccccc12`, the Potency was 12.6 µM (active).

As for `COCCn1c(=O)c(C)nc2cnc(OC)nc21`, the Potency entry was “inactive”.

With `N#CCCn1c(=O)cnc2cnc(Oc3cccc(Cl)c3)nc21`, the Potency entry is “inactive”.

With `Cc1cnc(CNc2ncncc2-c2ccoc2)cn1`, the Potency result is “inactive”.

Consider `O=c1c(-c2ccc(F)cc2)nc2cnc(N3CCOCC3)nc2n1C1CC1`, for which the Potency result was “inactive”.

Regarding `COc1ccc(Oc2ncc3nc(-c4ccc(F)cc4)c(=O)n(C4CC4)c3n2)cc1`, the Potency entry is “inactive”.

Turning to `Cc1noc(C)c1-c1ccc2ncnc(Nc3ccccc3)c2c1`, the Potency is 6.31 µM (active).

With `COc1ccc(-c2nc3cnc(OC)nc3n(C[C@H]3CCCO3)c2=O)cc1`, the Potency entry was “inactive”.

As to `CNc1nc(-c2ccoc2)nc2ccccc12`, the Potency result is “inactive”.

On to `c1cn(-c2cc(-c3ccc4c(c3)OCO4)ncn2)cn1`, for which the Potency is 3.16 µM (active).

As to `COc1ccc(CNc2ncnc3ccc(-c4ccc(C(=O)N(C)C)cc4)cc23)c(OC)c1`, the Potency entry is “inactive”.

As for `COc1ccc(CNc2nc(-c3c(C)noc3C)nc3ccccc23)c(OC)c1`, the Potency entry was “inactive”.

As for `CN(C)c1ncc2nc(-c3ccccc3)c(=O)n(CCc3ccccc3)c2n1`, the Potency result was “inactive”.

Turning to `Cc1cnc(CNc2ccnc(-c3cccc(C#N)c3)n2)cn1`, the Potency is 22.4 µM (active).

On to `CCNc1ncc2nc(-c3ccc(OC)cc3)c(=O)n(Cc3cccs3)c2n1`, for which the Potency entry is “inactive”.

Turning to `COc1ccc2[nH]cc(CCNc3cc(-c4cccnc4)ncn3)c2c1`, the Potency is 14.1 µM (active).

As to `Cn1c(=O)c(-c2ccc(Cl)cc2)nc2cnc(OCc3ccccc3)nc21`, the Potency result is “inactive”.

For the compound `COc1ccccc1-c1cncnc1N1CCN(C)CC1`, the Potency entry is “inactive”.

As for `COc1ccc(-c2nc3cnc(N(C)C)nc3n(-c3ccccc3)c2=O)cc1`, the Potency entry was “inactive”.

Turning to `CCNc1ncc2nc(-c3cc(F)cc(F)c3)c(=O)n(CCOC)c2n1`, the Potency entry is “inactive”.

On to `COCCNc1nc(-c2ccoc2)nc2ccccc12`, for which the Potency entry is “inactive”.

On to `Cc1noc(C)c1-c1nc(NCc2ccccc2)c2ccccc2n1`, for which the Potency result was “inactive”.

Consider `Cc1cnc(CNc2ncncc2-c2cccc(NS(C)(=O)=O)c2)cn1`, for which the Potency entry was “inactive”.

In the case of `CCNc1ncc2nc(-c3ccc(Cl)cc3)c(=O)n(Cc3cccc(OC)c3)c2n1`, the Potency entry is “inactive”.

In the case of `Cc1cnc(CNc2nc(-c3ccccc3C(F)(F)F)nc3ccccc23)cn1`, the Potency entry was “inactive”.

With `COc1ccccc1CNc1nc(-c2ccc3c(c2)OCO3)nc2ccccc12`, the Potency entry is “inactive”.

For the compound `Cn1c(=O)c(-c2ccc(Cl)cc2)nc2cnc(N3CCNCC3)nc21`, the Potency entry was “inactive”.
